This assay relates to PPARg DBDmut IVT, anti-PPARg (DBD mutation: PPARg1 K132A/R137A, NR concentration 270 nM). The assay is described as follows: PBM binding z-score (relative to random genomic background probes); higher = stronger binding; sequences stand for … in GC…GCGATTGACAGCGTAGAATGAAGG
In a few lines: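 Scanned fluorescence from custom Agilent 4×180K protein-binding microarrays was regression-normalized. Binding z-scores use random background probes as reference. Ligand-free nuclear receptor dimers were incubated on the arrays for 1 h and detected with antibodies against each partner (one per run).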
In turn, CCGACTGGGGAAAAGGTTACCATACTCAGTACGA showed a PBM binding z-score of -0.129. For CAAACGAGGGCATGAGTTGATAGCAAATGCCGAT the value was -0.353. The figure for TTACCAAAGTGAGCTGAGGTCGTTGATCCAACTC is -0.706; for TCGAGTAGGTTAGTGGCATTCAGAATGGCGTCGA it is -0.671; for CCAGACAGGTGAGAAGGTAATTCAGCCTCGATTA it is -0.734. For CGTCCAAGGTCAGCAGGTCAGTGTAAGCGACGTG the value was -0.582. The sequence GCAGACAGGTGAAACGAAGGTAACTCAGGGTGGC had a PBM binding z-score of -0.484. GCGATTGGGGCATCAGCAGGTTACCATAACTTAA had a PBM binding z-score of -0.408. For CCTTACGGGTCACTCCGGGTTATAGCATCGGAGT the value was -0.00571; for CCTAGCAGGCCTATCTGGGTCACTCAAGGCTTGA, -0.863; for ACTCGGAGCACAAAGGTCAGAGCTACGCCAGTGA, -0.435.

AGAGTGAGGTTAAGATCAGGGAAACAGAATACAT: the PBM binding z-score came out at 0.933. For CAAACTAGGTCGCGAAAGGTCAAAGTCGAATGAC the value was 1.98; for CAAACTAGGTCTAAGGTCAAAGTCGAGCCAACCA, 0.848; for GATACAGGGTCAAGGCCAGAGTTCGCGTATTGAT, -0.0978.

Sequence CCTACTAGGCCACGAAAGGTCATTGATTCAGTGA displayed a PBM binding z-score of 0.0553. For AGAATGAGGTTAAGATCAGGGACACAGAATACAT the value was 0.953; for TCTTGTAGATCTAGCAGGTTAAGAAAGCCTGAGT, 0.6; for CCGAGTAGGTTATAGGGCATTCAGGCAACGGTGA, -0.169. For TAGCCTAGGTCTTTCAGGGGCCAGTATAGAAAGC the value was 0.0901.

On to CCTGGTAGGTCAATGGTCAGCTAAAGCAGCTCGC, for which the PBM binding z-score was -0.453. The figure for CCTACTGTGCCAAGGTCATTGATCAGTCAAAGCA is 0.41; for TCTCGTTGGTCAAAGGTCACACACTCGAAATGCG it is 2.09; for TAGCCTAGGTCATTGGGCCACTATAGTACGCATC it is -0.0772. With TAGCCTAGGTCATTCAGTGGCCAGTATAGAAAGC, the PBM binding z-score is -0.521. TGAATGAGGTTATAAGATGAGGGAACGTTGCAAA showed a PBM binding z-score of 0.169. For CAAACTAGGCCAAAGGTCAAAGTCGAGCCAACCA the value was 1.59; for GCAGGCAGGTGAAACGCAGGTAACTCAGGGTGGC, -1.1; for CTCGAAAGGTCGGTTGAGGTTAGTATACGGATAA, -0.683. For CCAACTAGGTCAAGGACAGTGAATCTCCGCACGC the value was 1.81; for CCGACTGGGGCATAAAGGTTACCATACCATCCGG, -1.23.

ACTAGTTGGTCAGCTGAGGTCAGACACAATTCGG registered a PBM binding z-score of 0.951. For AGTCAAAGTTCATCTAGGTACCGTAAGATATGCT the value was 1.1; for CCGACAGGGGCAAAGGTTACCATACTCAGTACGA, -0.953; for CCTATTGGGCCATTCAGAGGTCATTGATCATATG, 0.228. The figure for CCTATTAGTTGACCCTAAGGGCAACCGAAGCTCG is 0.556.

For AGTCAAAGTTCCCTAGGTAACGTAAGATTCAGCT, the PBM binding z-score was determined as 0.358. The figure for TGTAGCAGGCCAGAGGGTCACTCAAGAGGTACGG is -0.849. The figure for TAGCCTTGGTCAGATCGGGCCAGTATACGCTATA is -1.18; for ATCCCTAGGTAAAGTTCAGTGAAAGATCGATAGA it is 0.771.

(Values after the supplement of paper PMC6555819.)
